# A number with no mark means an inactive call. Records with an inconclusive call do not appear. Entries that show only a call come without a potency. Active and inactive are the calls of the source. Unless noted, calls follow the shape of the dose curve; as a rule, active = well fitted curve in the direction sought with a large enough effect in the repeat runs; inconclusive = weak or mixed curves; inactive = no such curve, though single readings can be large; an effect the other way counts as inactive or inconclusive.
# Columns and labels:
# [1] = qHTS assay to identify small molecule agonists of the hypoxia (HIF-1) signaling pathway - cell viability counter screen (AID 1224844; calls by dose curve; also: nearly all actives have a fitted effect of over 50% in size)
# Procedure, shortened: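 Cells (HRE-bla ME-180, 2,000 per well) sat 5 hrs at 37C, got compound for 17 hrs, were read for CCF4-AM FRET, and were finally lysed with CellTiter-Glo for a 30 min room-temperature luminescence read.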
# [2] = qHTS assay to identify small molecule agonists of H2AX (AID 1224845; active = well fitted activation curve with a large enough effect in the signal ratio in the repeat runs, not every such curve was filed as active; the % refers to the signal ratio)
# Procedure, shortened: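 Wild-type CHO-K1 cells, plated overnight, exposed 3hr at 37C to 15 concentrations (0.76% DMSO final). Lysed, then HTRF anti-pH2AX (S139) cryptate and anti-H2AX-d2 antibodies, 24 hr room temperature; 665/620 nm emission read.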
# [3] = qHTS assay to identify small molecule agonists of the hypoxia (HIF-1) signaling pathway (AID 1224846; active = well fitted activation curve with a large enough effect in the signal ratio in the repeat runs, not every such curve was filed as active; the % refers to the signal ratio)
# Procedure, shortened: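 A low-serum medium (0.5% dialyzed FBS) holding 2,000 HRE-bla ME-180 cells per well is preincubated for 5 hrs, dosed with compounds by pintool, and kept a further 17 hrs at 37C, 5% CO2 before CCF4-AM FRET detection of beta-lactamase.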
# [4] = qHTS assay to identify small molecule agonists of H2AX - cell viability counter screen (AID 1224847; calls by dose curve; also: top concentration of the series differs between compounds; nearly all actives have a fitted effect of over 30% in size)
# Procedure, shortened: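 For this counter screen, overnight-attached CHO-K1 cells received test compounds (15 concentrations, 0.76% DMSO final); 3 hr later at 37C, CellTiter-Glo reagent was added and luminescence recorded after 30 min at room temperature.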
# [5] = qHTS assay to identify small molecule antagonists of the estrogen related receptor (ERR) signaling pathway from Tox21 library (AID 1224848); also: nearly all actives have a fitted effect of over 50% in size; also: potency is read from the fitted curve at half-maximal effect
# Procedure, shortened: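 ERR reporter cell line (from NTP) seeded 2,000 cells/well, rested 6 h at 37 C/5% CO2, then pin-dosed with compounds in DMSO. After 18 h at 37 C, ONE-Glo added; luminescence read after 30 min at room temperature.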
# [6] = qHTS assay to identify small molecule agonists of the estrogen related receptor (ERR) signaling pathway from Tox21 library (AID 1224849; calls by dose curve; also: nearly all actives have a fitted effect of over 15% in size); settings: ERR reporter cell line, ONE-Glo luciferase, 18 h; at 92.4 µM (top of the series) unless noted
# Procedure, shortened: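 Screening used an NTP-provided ERR luciferase cell line. Compounds in DMSO were added 6 h after seeding and left 18 h at 37 C before a 30 min ONE-Glo step and luminescence reading.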
# [7] = qHTS RealTime-Glo MT Cell Viability Assay in HepG2 cells - 24 hour (AID 1224867); also: nearly all actives have a fitted effect of over 50% in size
# Procedure, shortened: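 Viability was tracked continuously by NanoLuc luminescence from prosubstrate reduced by living HepG2 cells, at successive time points over 40 h of compound exposure. Cells with reagent were preincubated 5 h at 37 °C before compound addition.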
# [8] = qHTS RealTime-Glo MT Cell Viability Assay in HEK293 cells - 32 hour (AID 1224868); also: nearly all actives have a fitted effect of over 50% in size; also: potency is read from the fitted curve at half-maximal effect; as to activity change, negative = cytotoxic: top concentration of the series differs between compounds
# Procedure, shortened: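 Viability tracked continuously by luminescence as live cells reduce a prosubstrate for NanoLuc; HEK293 cells preincubated 5 h, compound-treated at 37 C, and read at 0, 8, 16, 24, 32 and 40 h.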
# [9] = A CellTox Green Cytotoxicity Assay to monitor cytotoxicity in HEK293 cells - 0 hour (AID 1224869); also: nearly all actives have a fitted effect of over 50% in size
# Procedure, shortened: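 Fluorescence intensity, read at 0, 8, 16, 24, 32 and 40 h of compound treatment, reflected dye binding to DNA of dead HEK293 cells; compounds (23 nL, DMSO) were added 5 h after plating cells with reagent.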
# [10] = qHTS RealTime-Glo MT Cell Viability Assay in HepG2 cells - 40 hour (AID 1224870); also: nearly all actives have a fitted effect of over 50% in size
# Procedure, shortened: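 HepG2 cells (600/well) mixed with RealTime-Glo MT reagent, settled 5 h at 37 C/5% CO2 before compound addition. Nonlytic NanoLuc luminescence from viable-cell prosubstrate reduction read repeatedly during 40 h treatment at 37 C.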
Compound,Potency [1],Potency [2],outcome [3],Potency [4],Potency [5],"activity change, positive = activation [6]",Potency [7],Potency [8],Potency [9],Potency [10],"activity change, negative = cytotoxicity [1]",activation (H2AX phosphorylation) [2],activation [3],"activity change, negative = cytotoxicity [4]","activity, negative = inhibition [5]","activity change, negative = cytotoxicity [7]","activity change, negative = cytotoxic [8]",cytotoxicity [9],"activity change, negative = cytotoxic [10]"
COC(=O)/C=C(/C)N,inactive,inactive,inactive,inactive,inactive,7.53% [at 42.5 µM],inactive,inactive,inactive,inactive,–,–,–,–,–,–,–,–,–
O=C(C(Cl)Cl)N1CCOC12CCCCC2,inactive,inactive,inactive,inactive,inactive,-5.71%,inactive,inactive,inactive,inactive,–,–,–,–,–,–,–,–,–
O=C(O)[C@@H](O)[C@H](O)[C@H](O)[C@@H](O)C(=O)O,inactive,inactive,inactive,inactive,inactive,4.4% [at 42.5 µM],inactive,inactive,inactive,inactive,–,–,–,–,–,–,–,–,–
CCOc1ccc(OCC)c(Cl)c1,inactive,inactive,inactive,inactive,inactive,4.33%,inactive,inactive,inactive,inactive,–,–,–,–,–,–,–,–,–
CCOC(=O)NCCC[Si](OCC)(OCC)OCC,inactive,inactive,inactive,inactive,inactive,-9.42%,inactive,inactive,inactive,inactive,–,–,–,–,–,–,–,–,–
CC(C)S,inactive,inactive,inactive,inactive,inactive,3.07%,inactive,inactive,inactive,inactive,–,–,–,–,–,–,–,–,–
COC(=O)c1ccc(OC)cc1,inactive,inactive,inactive,inactive,inactive,5.85%,inactive,inactive,inactive,inactive,–,–,–,–,–,–,–,–,–
FC(F)(F)c1ccccc1,inactive,inactive,inactive,inactive,inactive,2.08%,inactive,inactive,inactive,inactive,–,–,–,–,–,–,–,–,–
CC[C@H]1CC[C@H](NCc2cc3c(cc2OC)[C@H]2C[C@H]2C(=O)N3C)[C@H](c2ccccc2)N1,inactive,inactive,inactive,inactive,27.3 µM (active),-40.9%,inactive,19.5 µM (active),inactive,inactive,–,–,–,–,–,–,–,–,–
CCOc1ccc(NC(N)=O)cc1,inactive,inactive,inactive,inactive,inactive,1.88%,inactive,inactive,inactive,inactive,–,–,–,–,–,–,–,–,–
CCN(CC)CC1CCCCN1CC(=O)N1c2ccccc2C(=O)Nc2cccnc21 (stereo not given),inactive,inactive,inactive,inactive,inactive,8.53% [at 42.5 µM],inactive,inactive,inactive,inactive,–,–,–,–,–,–,–,–,–
Cc1cc2c(s1)Nc1ccccc1N=C2N1CCN(C)CC1,inactive,inactive,inactive,inactive,inactive,-1.9% [at 42.5 µM],inactive,inactive,inactive,inactive,–,–,–,–,–,–,–,–,–
CC(C)OC(C)C,inactive,inactive,inactive,inactive,inactive,-8.47%,inactive,inactive,inactive,inactive,–,–,–,–,–,–,–,–,–
CCOC(=O)c1cc(=O)c2c(OCC(COc3cccc4oc(C(=O)OCC)cc(=O)c34)OC(=O)[C@@H](N)CCCCN)cccc2o1,inactive,inactive,inactive,inactive,inactive,8.23% [at 42.5 µM],inactive,inactive,inactive,inactive,–,–,–,–,–,–,–,–,–
O=C(CCCl)NCc1ccccc1,inactive,inactive,inactive,inactive,inactive,5.97% [at 42.5 µM],inactive,inactive,inactive,inactive,–,–,–,–,–,–,–,–,–
OCCN(CCO)CCN(CCO)CCO,inactive,inactive,inactive,inactive,inactive,-1.05%,inactive,inactive,inactive,inactive,–,–,–,–,–,–,–,–,–
C[C@@H]1CN(c2c(F)c(F)c3c(=O)c(C(=O)O)cn(C4CC4)c3c2F)C[C@H](C)N1,–,–,–,–,–,1.67% [at 19 µM] (active),–,–,–,–,2.14% [at 15.8 µM],-0.115% [at 31.6 µM],0.101% [at 15.8 µM],5.9% [at 31.6 µM],2.94% [at 19 µM],0.621% [at 15.8 µM],11.6% [at 15.8 µM],5.43% [at 15.8 µM],1.26% [at 15.8 µM]
C[C@]12C(=O)OC(=O)[C@H]1[C@H]1C=C[C@@H]2C1,inactive,inactive,inactive,inactive,inactive,0.566%,inactive,inactive,inactive,inactive,–,–,–,–,–,–,–,–,–
CCOC(=O)c1ccccc1O,inactive,inactive,inactive,inactive,inactive,1.87% [at 42.5 µM],inactive,inactive,inactive,inactive,–,–,–,–,–,–,–,–,–

Compound,Potency [1],Potency [2],outcome [3],Potency [4],Potency [5],"activity change, positive = activation [6]",Potency [7],Potency [8],Potency [9],Potency [10],"activity change, negative = cytotoxicity [1]",activation (H2AX phosphorylation) [2],activation [3],"activity change, negative = cytotoxicity [4]","activity, negative = inhibition [5]","activity change, negative = cytotoxicity [7]","activity change, negative = cytotoxic [8]",cytotoxicity [9],"activity change, negative = cytotoxic [10]"
CC(C)C[C@H](NC(=O)OCC1c2ccccc2-c2ccccc21)C(=O)O,inactive,inactive,inactive,inactive,inactive,147% (active),inactive,inactive,inactive,inactive,–,–,–,–,–,–,–,–,–
CCCCCCn1c(=O)c2c(ncn2C)n(C)c1=O,inactive,inactive,inactive,inactive,inactive,-1.88% [at 42.5 µM],inactive,inactive,inactive,inactive,–,–,–,–,–,–,–,–,–
CCc1cc(Cl)c(OC)c(C(=O)NC[C@@H]2CCCN2CC)c1O,inactive,inactive,inactive,inactive,inactive,1.1% [at 42.5 µM],inactive,inactive,inactive,inactive,–,–,–,–,–,–,–,–,–
CCCCCCCOC(=O)CCC,inactive,inactive,inactive,inactive,inactive,-0.487%,inactive,inactive,inactive,inactive,–,–,–,–,–,–,–,–,–
O=C(O)c1ccccc1Nc1cc(Cl)ccc1C(=O)O,–,–,–,–,–,-5.59% [at 19 µM],–,–,–,–,5.17% [at 15.8 µM],5.25% [at 31.6 µM],-1.19% [at 15.8 µM],9.56% [at 31.6 µM],-10.4% [at 19 µM],-0.715% [at 15.8 µM],3.41% [at 15.8 µM],1.27% [at 15.8 µM],-5.11% [at 15.8 µM]
C1CCOC1,inactive,inactive,inactive,inactive,inactive,1.79%,inactive,inactive,inactive,inactive,–,–,–,–,–,–,–,–,–
CCCCC1CCC(=O)O1 (stereo not given),inactive,inactive,inactive,inactive,inactive,-0.824%,inactive,inactive,inactive,inactive,–,–,–,–,–,–,–,–,–
Cc1ccc(C)c(N)c1,inactive,inactive,inactive,inactive,inactive,2.8%,inactive,inactive,inactive,inactive,–,–,–,–,–,–,–,–,–
CC(=O)N[C@@H](CC(C)C)C(=O)O,inactive,inactive,inactive,inactive,inactive,-0.851% [at 42.5 µM],inactive,inactive,inactive,inactive,–,–,–,–,–,–,–,–,–
O=S(=O)(O)C(F)(F)F,inactive,inactive,inactive,inactive,inactive,4.04%,inactive,inactive,inactive,inactive,–,–,–,–,–,–,–,–,–
CC(C)CCCCCCc1ccc(OCCOCCO)cc1,inactive,inactive,inactive,inactive,inactive,-10.7%,inactive,inactive,inactive,inactive,–,–,–,–,–,–,–,–,–
Cc1ncc(CO)c(CN)c1O,inactive,inactive,inactive,inactive,inactive,4.27% [at 42.5 µM],inactive,inactive,inactive,inactive,–,–,–,–,–,–,–,–,–
Cc1cccc(C)c1NC(=O)CN1CCCCCC1,inactive,inactive,inactive,inactive,inactive,0.669% [at 42.5 µM],inactive,inactive,inactive,inactive,–,–,–,–,–,–,–,–,–
O=C1CCCc2ccccc21,inactive,inactive,inactive,inactive,inactive,6.42%,inactive,inactive,inactive,inactive,–,–,–,–,–,–,–,–,–
CCCCNCCCC,inactive,inactive,inactive,inactive,inactive,0.877%,inactive,inactive,inactive,inactive,–,–,–,–,–,–,–,–,–
NCCC(O)(P(=O)(O)O)P(=O)(O)O,inactive,inactive,inactive,inactive,inactive,4.61% [at 42.5 µM],inactive,inactive,inactive,inactive,–,–,–,–,–,–,–,–,–
FC(F)(F)C(F)(F)C(F)(F)C(F)(F)C(F)(F)C(F)(F)C(F)(F)C(F)(F)Br,inactive,inactive,inactive,inactive,inactive,6.1% [at 42.5 µM],inactive,inactive,inactive,inactive,–,–,–,–,–,–,–,–,–
CCc1nnc(NS(=O)(=O)c2ccc(N)cc2)s1,inactive,inactive,inactive,inactive,inactive,2.74% [at 42.5 µM],inactive,inactive,inactive,inactive,–,–,–,–,–,–,–,–,–
C1CSCCS1,inactive,inactive,inactive,inactive,inactive,3.63%,inactive,inactive,inactive,inactive,–,–,–,–,–,–,–,–,–
